From PubChem
Marburg entry inh: qHTS for inhibitors of binding or entry into cells for Marburg Virus | Potency, µM (series often up to 37.8 µM), without a hit: top-dose activity change, negative = inhibition, hits mostly inhibitors | Marburg virus pseudotyped entry inhibition, cell reporter | AID 540276, 2011 | 1.8% of 300,000 active; calls by dose curve; tested in HEK293 cells; note: potency is the fitted concentration of half-maximal effect
HCV inhibitor: qHTS Assay for Inhibitors of Hepatitis C Virus (HCV) | Potency, µM (doses to about 41.8 µM), for inactives: top-dose activity change, negative = inhibition, usual class: inhibitors | 3.4% of 340,000 active | Huh7.5.1 HCVcc-Cre infection, luciferase reporter, 44 h; note: potency is the fitted concentration of half-maximal effect
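Luciferase read-out (15 sec integration) after a 15 min room-temperature substrate step quantifies HCVcc-Cre infection. Cells, 1,000 per well, had compound added 4 h post-plating, then virus at ~0.5 moi, and were cultured 44 h.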
HCMV antiviral: qHTS Assay for inhibitors of the human cytomegalovirus (HCMV); HFF cells, HCMV-luciferase reporter, 72 h; hits give low values; activity change, negative = inhibition, % at 57.5 µM; 4.5% of 410,000 active; AID 1259415, 2018; in the data active = activity change below about -60%; inconclusive = no clear call, values can overlap the other calls; inactive = above about -39%
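Cell-based, HFFs, 1000 cells/well, 16 h 37C; cpds in DMSO + HCMV-luc, MOI 1 PFU/cell; 72 h 37C; OneGlo luminescence after 5 min RT; norm. to buffer vs Salinomycin 10uM.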
FMDV antiviral: High Throughput Screening for Foot and Mouth Disease Virus Antivirals. FMDV antiviral cell-based qHTS. Potency, µM (top dose mostly 57.9 µM), for the others: at the top dose activity change, negative = inhibition, hits mostly inhibitors. 1.2% of 410,000 active; calls by dose curve; tested in HEK293T cells; note: read-out not given here; potency is the fitted concentration of half-maximal effect; nearly all actives have a fitted effect of over 45% in size
Giardia FBPA inh: qHTS Assay for Inhibitors of Fructose-1,6-bisphosphate Aldolase from Giardia Lamblia; 0.71% of 290,000 active; A8B2U2; Potency, µM (titrated, usually from 59.6 µM), inactives show at the top dose activity, negative = inhibition, most hits filed as inhibitors; AID 2451, 2010; purified Giardia FBPA; note: potency is the fitted concentration of half-maximal effect; nearly all actives have a fitted effect of over 55% in size
Target sequence (A8B2U2 whole entry, looked up): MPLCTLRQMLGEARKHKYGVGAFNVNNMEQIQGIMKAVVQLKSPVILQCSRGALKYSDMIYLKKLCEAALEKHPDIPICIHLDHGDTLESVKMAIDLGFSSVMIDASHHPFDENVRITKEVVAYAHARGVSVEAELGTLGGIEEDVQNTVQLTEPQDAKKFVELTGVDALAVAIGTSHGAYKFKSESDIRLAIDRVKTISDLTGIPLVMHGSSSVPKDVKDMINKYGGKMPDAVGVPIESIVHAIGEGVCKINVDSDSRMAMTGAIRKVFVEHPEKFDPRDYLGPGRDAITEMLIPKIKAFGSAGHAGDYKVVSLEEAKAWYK
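Giardia FBPA (40 nM reagent) was preincubated 10 min at RT with compound (up to 57.5 uM final), then substrate plus GAPDH/TPI/NAD/arsenate coupling system with diaphorase/resazurin was added; resorufin fluorescence (525/598 nm) was read after 20 min.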
Lassa entry inh: qHTS for Inhibitors of binding or entry into cells for Lassa Virus. Potency, µM (titrated, usually from 37.9 µM), without a hit: top-dose activity change, negative = inhibition, hits mostly inhibitors. 1.2% of 300,000 active. Lassa virus pseudotype entry inhibition, cell reporter. AID 540256, 2011; calls by dose curve; tested in HEK293 cells; note: potency is the fitted concentration of half-maximal effect; nearly all actives have a fitted effect of over 50% in size
Starred values were filed as active, the others as inactive; ? = inconclusive; / = no result shown; [ ] = dose if it differs, or a comment. Compounds with a hit are over-represented: about 8.3% of the library has one in this group of screens. Unless noted, calls come from the whole dose curve; as a rule, active = well fitted curve in the direction sought with a large enough effect; inconclusive = small, poorly fitted or top-dose-only effect, or another doubt; inactive = no such curve, though single readings can be large; an effect the other way counts as inactive or inconclusive. % is set by controls: 0 for no effect and ±100 for the full control effect.

SMILES	Marburg entry inh	HCV inhibitor	HCMV antiviral	FMDV antiviral	Giardia FBPA inh	Lassa entry inh
NCC(=O)Nc1ccc(Cl)cc1C(=O)c1ccc[nH]1	/	9%	-66*	-3%	?	/
Nc1ccc2nn(-c3ccc(F)cc3)nc2c1	/	-2%	82	50%	-14%	/
COc1ccc2c(c1)c(C(C)=O)c(C)n2CCc1ccccc1	/	?	-91*	14µM*	-2%	/
CC(=O)c1ccc(NC(=O)C[n+]2ccc(N(C)C)cc2)cc1	?	-9%	-26	-19%	?	26%
COC(=O)c1sccc1NC(=O)c1cc(-c2cc(C)ccc2C)nc2ccccc12	-29%	-21%	76	-4%	5%	-2%
O=C(N/N=C/c1cc(Br)cc(Cl)c1O)c1ccc2c(c1)OCO2	?	13µM*	1	3%	/	?
CCOc1cc(C2c3c(n[nH]c3C)C(=O)N2c2ccc(C)cc2)ccc1O (stereo unspecified)	12%	?	-81*	23%	2%	-27%
CC(OC(=O)c1ccccc1NS(=O)(=O)c1cccc(C(F)(F)F)c1)C(=O)N(C)Cc1ccccc1 (stereo unspecified)	7.1µM*	?	?	-2%	0%	?
O=C(N/N=C/c1c[nH]c2ccccc12)c1sc2ccccc2c1Cl	-24%	-5%	-19	60%	-6%	7%
O=C(NNc1ncc(C(F)(F)F)cc1Cl)c1c(Cl)cccc1Cl	?	-26%	-27	-4%	3%	?
CC(CCCC(C)(C)O)NC(=O)c1cc(COc2ccc3ncccc3c2)on1 (stereo unspecified)	-9%[46.1 µM]	5.6µM*	-88*	?	2%	?
Cc1ccc(CNC(=O)/C=C/c2ccccc2Cl)cc1	19%	-7%	16	32%	1%	-1%
O=C(O)CSc1nc2ccccc2nc1N1CCCCC1	2%[46.1 µM]	/	-11	-4%	/	-12%[46.1 µM]
CC(=O)N1c2ccc(S(=O)(=O)N3CCCCCC3)cc2CC1C(=O)NC(C)C (stereo unspecified)	/	/	-85*	-10%	/	4%[46.1 µM]
COC(=O)[C@H](COC(C)(C)C)NC(=O)O[C@@H]1C(=O)c2cc(OC)ccc2O[C@H]1c1cccc(OC)c1	?	/	/	/	-2%	/
Cc1c(NC(=O)/C=C/c2cn(-c3ccccc3)nc2-c2ccc(F)cc2)c(=O)n(-c2ccccc2)n1C	-1%	11µM*	0	-17%	/	/
CCN(CC)S(=O)(=O)c1cccc(NC(=O)c2ccc(Br)cc2)c1	-46%[46.1 µM]	8.9µM*	?	25µM*	-6%	-26%
CCOc1ccc(C(=O)Nc2cc(-c3nc4ccccc4[nH]3)ccc2Cl)cc1[N+](=O)[O-]	8.9µM*	?	-85*	-11%	-6%	?
COc1ccc(-c2ccc3c(n2)CCCN3C[C@H](O)CN2CCCc3nc(-c4ccc(Br)cc4)ccc32)cc1	/	/	/	/	-7%[12.9 µM]	/
COc1ccc(Cn2nnnc2C(c2ccccc2Cl)N2CCC(C(N)=O)CC2)cc1 (stereo unspecified)	-3%	6%	25	0%	-2%	?
COc1ccc(SCC(CC(C)C)N2CCN(C)CCC2=O)cc1 (stereo unspecified)	/	/	/	/	2%	/
CCCC(=O)N1CC2(C1)CN(C(=O)CN1CCOCC1)[C@H](CO)c1c2c2ccc(OC)cc2n1C	/	/	1	/	/	/
CCOC(=O)c1c(CSc2ccc(C)cc2)oc2ccc(O)cc12	0%	14%	-37	22µM*	-1%	?
Cc1cccc(C(=O)Nc2nc3nc(-c4ccccc4)cc(=O)n3[nH]2)c1	23%[46.1 µM]	/	4	-7%	/	1%[46.1 µM]
Cc1ccc(-n2ncc3c(NCCCn4ccnc4)ncnc32)cc1	/	/	6	14%	/	?
SMILES	Marburg entry inh	HCV inhibitor	HCMV antiviral	FMDV antiviral	Giardia FBPA inh	Lassa entry inh
COc1cccc(NC(=O)CC(=O)Nc2ccc3nc4n(c(=O)c3c2)CCCCC4)c1	4%[46.1 µM]	/	-72*	-10%	/	16%[46.1 µM]
O=c1cc(-c2ccccc2O)oc2ccc3ccccc3c12	/	/	/	/	9%	/
CCOC(=O)N1CCC(NC(=O)c2cnn(-c3cccc(C)c3)c2-n2cccc2)CC1	/	/	0	?	/	-19%[46.1 µM]
CCOc1ccc(CCNC(=O)c2cc3c(=O)n(C)c4ccccc4c3n2C)cc1OCC	-3%[46.1 µM]	/	1	?	/	8%[46.1 µM]
FC(F)(F)c1ccccc1-c1nc(Nc2ccncc2)c2ccccc2n1	/	/	/	-21%	-6%	/
O=C(Cc1cccs1)Nc1ccc(C(=O)O)cc1	?	10%	-77*	-4%	16%	5%
Cn1cc(S(=O)(=O)N2CCc3ccccc32)cc1C(=O)Nc1ccc(Cl)cc1	/	?	-12	28µM*	-3%	/
Cc1cc(Cl)ccc1C(=O)C1CCCN(C(=O)c2ccoc2)C1 (stereo unspecified)	3%[46.1 µM]	5%	-34	?	7%	?
Nc1c(Cl)ncnc1N/N=C/c1ccnc2ccccc12	0%	-16%	-14	16%	-11%	3%
CSC1=Nc2ccccc2N=C(N2CCCC2)C1	/	/	-24	/	/	/
Cc1cc(C(F)(F)F)nc(SCC(=O)Nc2ccccc2)n1	23%	-2%	-9	-19%	3%	16%
COc1ccc2c(c1)[C@@H](NS(C)(=O)=O)[C@H](C)[C@@H](c1ccccc1)N2C(=O)Nc1ccc(C(F)(F)F)cc1	/	/	-25	/	/	/
O=S(Cc1cc(Sc2ccccc2)nc(-c2ccccc2)n1)c1ccccc1 (stereo unspecified)	?	4%	?	-12%	-11%	?
N#C/C(=C/c1ccc(Sc2nc3ccccc3[nH]2)o1)c1cccc(F)c1	-20%	?	-103*	?	-4%	1%
CN(c1ccc(Cl)cc1)c1cc(=O)n(C)c2ccccc12	-15%	10µM*	81	?	-3%	?
CCOc1ccc(N=Cc2c(O)n(CCc3ccc(OC)c(OC)c3)c(=O)[nH]c2=O)cc1	?	?	18	7.9µM*	1%	-17%
COc1cccc(CSc2nc3sc(C)c(C)c3c(=O)n2Cc2ccco2)c1	15µM*	-27%	33	-18%	13%	?
c1ccc(-c2nc3c([nH]2)CCc2nonc2-3)cc1	?	5%	-11	21%	?	29%
O=C(CN1CCC(NC(=O)Cc2ccccc2)CC1)Nc1ccccc1Br	7%	?	-64*	?	1%	?
Cc1ccc2c(Sc3ccccc3)c(C(=O)NCc3ccccc3F)[nH]c2c1	-6%[46.1 µM]	/	-18	36%	/	1%[46.1 µM]
CCOc1cc(/C=C2\C(=O)N(CCc3ccc(OC)c(OC)c3)C(C)=C2C(=O)OC)ccc1O	17%	-1%	-22	20µM*	?	-6%
